# Reference: PubChem BioAssay (EPA / NIEHS)
# The source made the active and inactive calls. Rule for the calls: active = hit-call score of the fitted dose curve at least 0.9, where 1 is the maximum; inactive = score below 0.9.
# Test: ATG_NRF2_ARE_CIS: Attagene CIS-FACTORIAL HepG2 Assay for human Nuclear Factor Erythroid 2 Related Factor 2 (NFR2) response to Antioxidant Response Elements (ARE) (AID 2282992)
# Settings: HepG2 Attagene ARE/NRF2 reporter, transcription factor activity; actives raise or lower the signal
# Experimental: ATG_CIS is a cell-based, multiplexed-readout assay that uses HepG2, a human liver cell line, with measurements taken at 24 hours after chemical dosing in a 24-well plate.ATG_NRF2_ARE_CIS is one of 52 assay component(s) measured or calculated from the ATG_CIS assay. It is designed to make measurements of mRNA induction, a form of inducible reporter, as detected with fluorescence intensity signals by Reverse transcription polymerase chain reaction (RT-PCR) and Capillary electrophoresis technology.Data from the assay component ATG_NRF2_ARE_CIS was analyzed into 1 assay endpoint. This assay endpoint, ATG_NRF2_ARE_CIS, was analyzed with bidirectional fitting relative to DMSO as the negative control and baseline of activity. Using a type of inducible reporter, measures of mRNA for gain or loss-of-signal activity can be used to understand the reporter gene at the transcription factor-level as they relate to the gene NFE2L2. Furthermore, this assay endpoint can be referred to as a primary readout, because this assay has produced multiple assay endpoints where this one serves a reporter gene function. To generalize the intended target to other relatable targets, this assay endpoint is annotated to the dna binding intended target family, where the subfamily is basic leucine zipper.
# Human liver HepG2 cells are transiently transfected with multiple reporter transcription units (MRTUs) in 6-well plates using FuGene 6 reagent (Roche; 3 ml FuGene/1 mg DNA). The MRTU constructs are regulated by a cis-regulating element (promoter). […] A major difference between the CIS and TRANS system is that in CIS activities of endogenous TFs are measured, whereas the TRANS assay evaluates changes in activities of exogenous, chimeric NR-Gal4 proteins. […] At the end of 24 hour incubation, total RNA was isolated using TriZol reagent (Invitrogen). The isolated RNA is then reverse-transcribed using oligo(dT) primer and Mo-MLV reverse transcriptase (Invitrogen) with DNAse I (Ambion) treatment for 30 min. The one-tenth of the produced cDNA was amplified by PCR using Taq DNA polymerase (Invitrogen) and two reporter sequence-specific primers. The PCR products were fluorescently labeled by primer extension with 6-arboxyfluorescein (6-FAM) 5'-labeled reporter sequence-specific primer (2 min at 95 C, 20 s at 68 C and 10 min at 72 C) and these products were digested with 5U of HpaI (New England Biolabs) for 2h at 37 C. The fragments were purified using Qiaquick PCR columns (Qiagen), analyzed on an ABI 3130xL genetic analyzer (Applied Biosystems) with peak positions identified by using a set of X-rhodamine (ROX)-labeled MapMarker1000 molecular weight standards (BioVentures). The raw capillary electrophoresis data was processed using Attagraph software (Attagene).
Compound,outcome,AC50
CC(C)(COC(=O)c1ccccc1)COC(=O)c1ccccc1,inactive,
CC1CC(OC(=O)c2ccccc2O)CC(C)(C)C1 (stereo not given),inactive,
CCCC(C)C=O (stereo not given),inactive,
CCCCCCCCCCN,inactive,
CCCCC(CC)COC(=O)/C=C\C(=O)OCC(CC)CCCC (stereo not given),,9.08 µM (active)
CCC/C=C/C=O,,30.5 µM (active)
Clc1nc(C(Cl)(Cl)Cl)c(Cl)c(Cl)c1Cl,,27.6 µM (active)
CCC(=O)/C=C/C1C(C)=CCCC1(C)C (stereo not given),,40.4 µM (active)
C[C@]12CC[C@H]3[C@@H](CCC4=CC(=O)CC[C@@]43C)[C@@H]1CC[C@@H]2C(=O)CO,inactive,
CN(C)c1ccc(O)c2c1C[C@H]1C[C@H]3[C@H](N(C)C)C(=O)C(C(N)=O)=C(O)[C@@]3(O)C(=O)C1=C2O,inactive,
Cc1ccc(C(=O)O)o1,inactive,
Cc1cc(C2(c3cc(C)c(O)cc3C)OS(=O)(=O)c3ccccc32)c(C)cc1O,inactive,
CC(O)C(C)O (stereo not given),inactive,
O=[N+]([O-])c1ccc(C=Cc2ccc([N+](=O)[O-])cc2S(=O)(=O)O)c(S(=O)(=O)O)c1,inactive,
Nc1ccc(S(N)(=O)=O)cc1,inactive,
CC(CCO)CCCC(C)(C)O (stereo not given),inactive,
Cc1ccc(O)c(C(C)(C)C)c1,,25.2 µM (active)
Nc1cccc(S(=O)(=O)c2cccc(N)c2)c1,inactive,
CC1CCC(C(C)CS)CC1S (stereo not given),,33.4 µM (active)
C=CC(C)(O)CCC=C(C)CCC=C(C)C (stereo not given),,100 µM (active)

Compound,outcome,AC50
S=C(S)NCCNC(=S)S,inactive,
CC(C)=CCCC(C)CC=O (stereo not given),inactive,
CC(C)(C#N)c1cc(Cn2cncn2)cc(C(C)(C)C#N)c1,inactive,
CC[Si](OC(C)=O)(OC(C)=O)OC(C)=O,inactive,
CCOc1ccccc1OCC,inactive,
Cc1ccc2sc3cccc(C)c3c2c1,inactive,
CC1(C)CCC(C)(C)c2cc(C(=O)Nc3ccc(C(=O)O)cc3)ccc21,inactive,
O=P(c1ccccc1)(c1ccccc1)c1ccccc1,inactive,
CSc1nc(NC2CC2)nc(NC(C)(C)C)n1,,12.1 µM (active)
CCCCCC=CCC(=O)OC,inactive,
CCCOCC(C)O (stereo not given),inactive,
BrC1CCC(Br)C(Br)CCC(Br)C(Br)CCC1Br (stereo not given),,23.1 µM (active)
Nc1cc(N)cc(C(=O)O)c1,inactive,
O=Cc1ccc(F)cc1,inactive,
CCCCCCCCCCCCCCCCCC(=O)OCC(CC)CCCC (stereo not given),inactive,
O=C(O)CCCCCCCCCCC(=O)O,inactive,
CC(=O)O[C@H](CC(=O)[O-])C[N+](C)(C)C,inactive,
CC(=O)c1c(C)cc(C(C)(C)C)cc1C,inactive,
c1cc(C(c2ccc(OCC3CO3)cc2)c2ccc(OCC3CO3)cc2)ccc1OCC1CO1 (stereo not given),inactive,
CCC(C)CCCC(C)(C)O (stereo not given),inactive,
